Measured values taken from PubChem BioAssay (NCATS).
Records with an inconclusive call do not appear. Entries that show only a call come without a potency. Unmarked numbers belong to inactive results. The source made the active and inactive calls. Calls come from the whole dose curve; as a rule, active = well fitted inhibition curve with a large enough effect; inconclusive = small, poorly fitted or top-dose-only effect; inactive = no such curve, though single readings can be large or run the other way.

Each molecule was assayed against Rap guanine nucleotide exchange factor 4 (Homo sapiens) (UniProt Q8WZA2) (assay: Confirmatory qHTS for antagonist of cAMP-regulated guanine nucleotide exchange factor 4 (EPAC2) (AID 1645885; note: nearly all actives have a fitted effect of over 25% in size)). Details: EPAC2 Rap1B-BODIPY-GDP exchange fluorescence, biochemical; series mostly up to 12.7 µM.
Rap guanine nucleotide exchange factor 4 (Homo sapiens), sequence (Q8WZA2 whole entry, looked up): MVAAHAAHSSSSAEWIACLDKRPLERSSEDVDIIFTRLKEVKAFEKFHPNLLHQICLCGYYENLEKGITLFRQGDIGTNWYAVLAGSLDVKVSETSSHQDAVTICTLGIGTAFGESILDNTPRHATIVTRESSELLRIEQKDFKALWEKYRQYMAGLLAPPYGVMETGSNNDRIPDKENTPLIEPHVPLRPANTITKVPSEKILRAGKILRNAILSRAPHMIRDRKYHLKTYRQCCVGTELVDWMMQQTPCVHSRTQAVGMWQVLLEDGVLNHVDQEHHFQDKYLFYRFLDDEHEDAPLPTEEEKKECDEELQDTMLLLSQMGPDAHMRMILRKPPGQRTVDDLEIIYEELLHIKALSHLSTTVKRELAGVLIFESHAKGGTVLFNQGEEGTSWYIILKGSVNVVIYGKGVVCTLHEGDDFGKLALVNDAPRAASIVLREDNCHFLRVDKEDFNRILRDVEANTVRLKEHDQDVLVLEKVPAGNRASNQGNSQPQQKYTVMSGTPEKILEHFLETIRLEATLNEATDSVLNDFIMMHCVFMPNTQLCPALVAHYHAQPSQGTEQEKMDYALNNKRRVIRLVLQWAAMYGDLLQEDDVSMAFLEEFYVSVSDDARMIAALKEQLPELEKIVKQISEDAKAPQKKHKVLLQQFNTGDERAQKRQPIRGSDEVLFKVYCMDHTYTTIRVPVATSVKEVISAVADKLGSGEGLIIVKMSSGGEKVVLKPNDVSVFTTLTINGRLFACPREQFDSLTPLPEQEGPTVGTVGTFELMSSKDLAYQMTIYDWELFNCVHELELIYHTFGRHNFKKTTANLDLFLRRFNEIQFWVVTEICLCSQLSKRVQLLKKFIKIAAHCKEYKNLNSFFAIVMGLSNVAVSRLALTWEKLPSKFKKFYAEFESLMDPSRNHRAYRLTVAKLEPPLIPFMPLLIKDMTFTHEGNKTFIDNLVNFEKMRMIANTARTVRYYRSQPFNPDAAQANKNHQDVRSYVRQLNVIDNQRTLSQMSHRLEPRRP
`CN(CCOc1ccc(Br)cc1)C(=O)CNC(=O)c1ccc2ccccc2c1` was tested, and the Potency was “inactive”.
With `Cc1cccc(NC(=O)CN2C(=O)N/C(=C\c3ccccc3OCc3ccc(C(=O)O)cc3)C2=O)c1` the Potency was “inactive”.
In the case of `CCOC(=O)c1c(C)oc2c1c(C=NCCO)c(O)c1ccccc12`, the Potency is reported as “inactive”.
`CCOC(=O)c1cc2c(=O)n3ccccc3nc2n(Cc2ccco2)c1=NC(=O)c1c(F)cccc1Cl` was tested, and the Potency was “inactive”.
In the case of `C[C@H]1CN([C@@H](C)CO)S(=O)(=O)c2ccc(Br)cc2O[C@@H]1CN(C)Cc1cccc(F)c1`, the Potency is reported as “inactive”.
`Cc1ccc(C)c(-c2ccc(=O)n(C(C)C(=O)Nc3ccccc3C(F)(F)F)n2)c1` (stereo unspecified) was tested, and the outcome was “inactive [at 12.7 µM]”.
`CCOC(=O)c1ccccc1NC(=O)c1c(C)oc2ncnc(N3CCOCC3)c12` was tested, and the Potency was “inactive”.

Each molecule was assayed against Rap guanine nucleotide exchange factor 3 (Homo sapiens) (UniProt O95398) (assay: Counterscreen qHTS for antagonist of cAMP-regulated guanine nucleotide exchange factor 3 (EPAC1) (AID 1645888;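 note: fluorescence loss as bound BODIPY-GDP is released from Rap1B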)). Details: Rap1B-BODIPY-GDP nucleotide exchange, fluorescence; series mostly up to 154 µM.
Rap guanine nucleotide exchange factor 3 (Homo sapiens), sequence (O95398 whole entry, looked up): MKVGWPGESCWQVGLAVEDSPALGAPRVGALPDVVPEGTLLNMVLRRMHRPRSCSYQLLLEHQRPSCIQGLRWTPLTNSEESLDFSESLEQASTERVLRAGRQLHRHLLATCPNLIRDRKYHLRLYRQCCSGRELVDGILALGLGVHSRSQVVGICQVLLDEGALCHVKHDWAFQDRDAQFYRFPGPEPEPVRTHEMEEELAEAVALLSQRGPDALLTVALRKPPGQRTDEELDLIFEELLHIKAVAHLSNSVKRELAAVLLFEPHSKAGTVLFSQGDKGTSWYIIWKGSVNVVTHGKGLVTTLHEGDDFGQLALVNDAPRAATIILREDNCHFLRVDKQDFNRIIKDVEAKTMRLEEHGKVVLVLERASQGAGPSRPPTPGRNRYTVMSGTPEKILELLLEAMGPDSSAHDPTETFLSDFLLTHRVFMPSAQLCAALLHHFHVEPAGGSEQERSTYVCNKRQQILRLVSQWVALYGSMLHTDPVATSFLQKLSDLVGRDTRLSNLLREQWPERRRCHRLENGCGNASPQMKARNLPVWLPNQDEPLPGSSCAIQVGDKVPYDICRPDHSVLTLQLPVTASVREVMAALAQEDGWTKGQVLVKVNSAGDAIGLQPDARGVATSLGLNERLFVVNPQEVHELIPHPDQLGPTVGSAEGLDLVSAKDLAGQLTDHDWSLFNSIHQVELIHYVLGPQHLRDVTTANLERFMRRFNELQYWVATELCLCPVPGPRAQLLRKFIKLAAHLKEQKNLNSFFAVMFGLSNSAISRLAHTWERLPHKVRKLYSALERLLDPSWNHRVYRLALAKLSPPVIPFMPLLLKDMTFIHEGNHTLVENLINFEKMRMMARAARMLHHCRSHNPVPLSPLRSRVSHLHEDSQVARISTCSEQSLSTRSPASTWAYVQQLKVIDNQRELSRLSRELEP
Outline: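 Rap1B–BODIPY-GDP (250 nM) with 50 uM GDP; compounds pin-transferred to 9.74 nM–152 uM final (activator) or from 7.32 nM upwards (inhibitor). Fluorescence Ex/Em 480/540 nm read at 5 and 30 min, then after adding cAMP or buffer, at room temperature.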
In the case of `Cc1ccc(C)c(OC(C)C(=O)Nc2ccc(S(=O)(=O)Nc3nccs3)cc2)c1` (stereo unspecified), the Potency is reported as “inactive”.
In the case of `O=C1c2cccc3cc([N+](=O)[O-])cc(c23)C(=O)N1/N=C/c1ccc(O)cc1O`, the Potency is reported as “inactive”.
`CSc1ccccc1C(=O)N(C)C(c1ccccc1)c1ccccc1` was tested, and the Potency was “inactive”.
In the case of `ON=C(c1ccccc1)c1ccc2c3c(cccc13)CC2`, the Potency is reported as “inactive”.
Molecule `O=[N+]([O-])c1cc(Br)ccc1NS(=O)(=O)c1ccccc1` has an activity change, negative = inhibition of -16.7% [at 30.8 µM].
`CCc1nc(Oc2cccc(F)c2)c2oc3ccccc3c2n1` was tested, and the Potency was “inactive”.
`COc1ccc(N2Cc3cccc(C(=O)Nc4ccc(C(C)C)cc4)c3C2=O)cc1` was tested, and the Potency was “inactive”.
With `Cc1cccc(Nc2nnc(SC/C(O)=C(\C#N)c3nc4ccccc4[nH]3)s2)c1` the Potency was “inactive”.
With `CN(C)c1ccc(-c2[nH][nH]c(=O)c2NC(=O)c2ccccn2)cc1` the Potency was “inactive”.
`COc1ccc(NC(=O)c2ccco2)cc1NC(=O)C(C)Oc1ccc(Cl)cc1Cl` (stereo unspecified) was tested, and the Potency was “inactive”.
With `Cc1ccc(Nc2nnc(-c3ccc(C)c(S(N)(=O)=O)c3)c3ccccc23)cc1` the Potency was “inactive”.
In the case of `CC(=O)C(=Cc1ccc(Cl)cc1)C(=O)c1ccccc1`, the Potency is reported as “inactive”.
In the case of `C#Cc1ccc([C@@H]2C=C(C(=O)OCC=C)O[C@H](OCc3ccc(CO)cc3)C2)cc1`, the activity change, negative = inhibition is reported as -8.75% [at 30.8 µM].
In the case of `COc1cc(C2CC(=O)Oc3cc(C)c(Br)c(C)c32)cc(OC)c1OC` (stereo unspecified), the activity change, negative = inhibition is reported as -6.95% [at 30.8 µM].
For `COc1ccc(C(CC(=O)c2ccc(C)cc2)C(C#N)C#N)cc1OC` (stereo unspecified), the Potency was “inactive”.
Molecule `O=C(NCc1ccccc1)C(c1ccccc1)n1c(=O)c(-c2ccco2)nc2ccccc21` (stereo unspecified) has an activity change, negative = inhibition of 5.07% [at 30.8 µM].
`Cc1ccc(N=Cc2c(O)c3ccccc3n(C)c2=O)cc1` was tested, and the Potency was “inactive”.
In the case of `CCOC(=O)C1=CN(Cc2cccc(F)c2)S(=O)(=O)NC1c1ccc(Br)cc1F` (stereo unspecified), the Potency is reported as “inactive”.
With `N#C/C(=C/C1=C(N2CCOCC2)C(=C/c2cccc([N+](=O)[O-])c2)/CC1)C(=O)Nc1ccccc1F` the activity change, negative = inhibition was -3.26% [at 30.8 µM].
With `Cc1ccc(C)c(-c2ccc(=O)n(Cc3c(F)cccc3Cl)n2)c1` the Potency was “inactive”.
`CCCCc1ccc(NS(=O)(=O)c2cc3c4c(c2)CC(=O)N4CCC3)cc1` was tested, and the Potency was “inactive”.
For `C/C(=N\NC(=O)c1ccc(O)cc1)c1cccc(NC(=O)c2ccc(Cl)cc2)c1`, the Potency was “inactive”.
`Cc1cccc(S(=O)(=O)Nc2ccc(S(=O)(=O)Nc3nccs3)cc2)c1` was tested, and the Potency was “inactive”.
In the case of `COc1ccc(CC(=O)NCc2ccc3c(c2)CCN3C(=O)c2ccc(Cl)cc2)cc1OC`, the Potency is reported as “inactive”.
Molecule `NC(=O)C1CCN(C(=O)c2ccc3c(=O)n(Cc4cccc(Br)c4)c(=S)[nH]c3c2)CC1` has an activity change, negative = inhibition of -4.35% [at 30.8 µM].
For `O=C1C=C(Nc2cccc3cccnc23)c2ccccc2C1=O`, the Potency was “inactive”.
`O=C(COC(=O)C1(c2ccc(Cl)cc2)CCCC1)NCc1ccco1` was tested, and the Potency was “inactive”.
With `Cc1ccc(/C=C(\C#N)C(=O)Nc2cccc3ncccc23)o1` the Potency was “inactive”.
For `O=C(CSc1nc(O)cc(=O)n1-c1ccccc1)Nc1nc2ccccc2s1`, the Potency was “inactive”.
`O=C(NCCCN1CCOCC1)c1ccc2c(c1)N(Cc1cccc(Cl)c1)C(=O)c1ccccc1S2` was tested, and the Potency was “inactive”.
`CCOC(=O)Cc1cc(=O)n2[nH]c(-c3ccccc3)c(-c3ccccc3)c2n1` was tested, and the Potency was “inactive”.
In the case of `CCC(=O)NC(c1ccc(OC)cc1)c1c(O)ccc2ccccc12` (stereo unspecified), the Potency is reported as “inactive”.
`CN(CCOc1ccc(Br)cc1)C(=O)CNC(=O)c1ccc2ccccc2c1` was tested, and the activity change, negative = inhibition was -17.3% [at 30.8 µM].
In the case of `Cc1cccc(NC(=O)CN2C(=O)N/C(=C\c3ccccc3OCc3ccc(C(=O)O)cc3)C2=O)c1`, the Potency is reported as “inactive”.
With `CCOC(=O)c1c(C)oc2c1c(C=NCCO)c(O)c1ccccc12` the activity change, negative = inhibition was 33.4% [at 30.8 µM].
For `CCOC(=O)c1cc2c(=O)n3ccccc3nc2n(Cc2ccco2)c1=NC(=O)c1c(F)cccc1Cl`, the Potency was “inactive”.
Work on `C[C@H]1CN([C@@H](C)CO)S(=O)(=O)c2ccc(Br)cc2O[C@@H]1CN(C)Cc1cccc(F)c1` yielded an activity change, negative = inhibition of -8.18% [at 30.8 µM].
With `Cc1ccc(C)c(-c2ccc(=O)n(C(C)C(=O)Nc3ccccc3C(F)(F)F)n2)c1` (stereo unspecified) the Potency was “inactive”.
With `CCOC(=O)c1ccccc1NC(=O)c1c(C)oc2ncnc(N3CCOCC3)c12` the Potency was “inactive”.
